# From PubChem BioAssay AID2690 (NMMLSC, 2010)
# In all, about 330,000 compounds went through this assay and about 590 (0.18%) were called active. This is one part of a sample in which actives are shown more often than they occur. A number with no mark means an inactive call.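 Rule for the calls: active = superoxide response under a set limit, about three screen SD below normal (cut at about 65% in these data); inactive = the rest.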
# Assay: yeast aging ROS inhibitors as calorie-restriction mimetics – HTS, primary screen (AID 2690);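 note: yeast aged for seven days with compound at 30 °C before DHE staining; 100% = average MFI of all compound-treated wells on the plate with controls excluded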
# Details: S. cerevisiae aged cells, superoxide DHE fluorescence; at 10 µM; stronger effect = lower value
row,SMILES,superoxide response (% of plate mean)
1,O=C(Nc1ccc(Br)cn1)c1ccc([N+](=O)[O-])o1,118%
2,CC(=O)c1c(C)c[nH]c1C,90.3%
3,COCCC(=O)N1CCC(Oc2ccc(C(=O)NCc3ccon3)cc2)CC1,92%
4,Cc1c(NC(=O)c2coc(=O)c(Br)c2)c(=O)n(-c2ccccc2)n1C,96.5%
5,COc1cc(NC(=O)C2=C(C)OCCS2)c(Cl)cc1C(=O)NCCN1CCN(C)CC1,99.2%
6,O=c1c2cc([N+](=O)[O-])ccc2nc2n1CCC2,108%
7,COc1ccccc1C(=O)N1CCNC(=O)C1CC(=O)Nc1ccc(Cl)cc1 (stereo unspecified),103%
8,COc1ccc(-n2nnnc2-c2nc3ccccc3s2)cc1,88.6%
9,O=C(OC1CCCCC1=O)c1cccc(S(=O)(=O)NCc2ccccc2)c1 (stereo unspecified),91.2%
10,Cc1cc(CNC(=O)C2CCC(=O)N(CCc3ccc(Cl)cc3)C2)no1 (stereo unspecified),101%
11,C#CCO[C@@H]1C[C@H](n2cnc3c(=O)[nH]c(NC(=O)C(C)C)nc32)O[C@@H]1CO,101%
12,COc1cccc(N(Cc2nnc3n2CCCCC3)C(=O)Nc2ccccc2F)c1,107%
13,C=CCNC(=O)C12CC3CC(C1)CC(C(=O)NCC=C)(C3)C2,96%
14,CCCC(C)C(=O)OCC(=O)Nc1c(Br)cc(C)cc1Br (stereo unspecified),65.3% (active)
15,Cc1ccc(-c2nc(CS(=O)CC(=O)N3CCN(c4ncccn4)CC3)c(C)o2)cc1 (stereo unspecified),63.9% (active)
16,Cc1c(NC(=O)CSCc2ccccc2)cccc1C(=O)O,116%
17,COc1cccc(NC(=O)Cn2c3ccc(F)cc3c3nc4n(c(=O)c32)CCS4)c1,82.6%
18,CCOC(=O)CNc1nc(Cl)nc(Nc2ccccc2)n1,114%
19,Cc1nn(CC(=O)Nc2ccc3c(c2)nc(CN2CCCCC2)n3C)c(=O)c2ccccc12,94.1%
20,CC(C)Oc1ccc(C(=O)Nc2cc(=O)n(C)c(=O)n2C)cc1,99.9%
21,CCOc1ccccc1NC(=O)C12CC3CC(C1)CC(c1ccc(C)cc1)(C3)C2,95.5%
22,Cn1c(Nc2ccccc2)cc(=O)n(C)c1=O,33.4% (active)
23,COc1ccc(-c2cc(C(=O)N(C)Cc3ccc(OC)c(OC)c3OC)c3ccccc3n2)cc1OC,96.5%
24,CC(=O)C[C@H](O)CC(=O)[C@@H]1OC(=O)[C@@H](C)C/C=C\Cc2ccccc21,89.8%

row,SMILES,superoxide response (% of plate mean)
1,NC(=S)Nc1c(Cl)cccc1Cl,46.6% (active)
2,O=C(Nc1ccccc1N1CCCC1)c1ccc(F)c(S(=O)(=O)N2CCOCC2)c1,85.3%
3,CN(C)c1ccc(/C=N\S(=O)(=O)c2ccccc2)cc1,64.7% (active)
4,NS(=O)(=O)c1ccc(NC(=O)/C=C/c2ccccc2Cl)cc1,92.5%
5,COC(=O)c1ccc(S(=O)(=O)c2ccc(C(=O)OC)s2)s1,101%
6,CCCCOC(=O)Nc1sc2nc(C)cc(C)c2c1-n1cccc1,113%
7,Cc1nn(CC(=O)Nc2ccc(F)cc2)c(=O)c2ccccc12,98.5%
8,COC(=O)c1ccc(OCC(=O)NC(C)(C)C)cc1,102%
9,O=C(Nc1c(Cl)cccc1Cl)C1CCC1,111%
10,O=[N+]([O-])c1ccc2nc(-c3ccccn3)[nH]c2c1,98.5%
11,CCC1(CC)C(=O)C2=C3C1[C@H](C(=O)OC)C=C(C(=O)OC)C[C@H]3[C@H]1C(=O)N(Cc3ccccc3)C(=O)[C@H]1[C@H]2C (stereo partly specified),107%
12,C[n+]1cc(-c2ccccc2)oc1-c1ccccc1,96.2%
13,C/C(N)=C(/C#N)C(=O)COC(=O)C1=NN(c2ccccc2)C(=O)CC1,82.1%
14,O=C1NC(=Nc2ccc(Cl)cc2)SC1Cc1cccc(Cl)c1Cl (stereo unspecified),121%
15,O=C(CCS(=O)(=O)c1ccc2c(c1)NC(=O)CS2)NCc1ccccc1Cl,110%
16,Cc1cccc(OCC(=O)OCC(=O)Nc2ccc(Cl)cn2)c1,99.9%
17,COCCN(C(=O)CCC(=O)Nc1nccs1)C(C(=O)NC(C)(C)C)c1ccc(Cl)cc1 (stereo unspecified),87.1%
18,COc1cc(-c2nnn(CC(=O)NCc3ccccc3)n2)cc(OC)c1OC,65.3% (active)
19,CC(C)(C)NC(=O)COc1ccc(CNc2ccc3[nH]c(=O)[nH]c3c2)cc1,60.8% (active)
20,CCc1noc(C)c1C(=O)Oc1ccc(N(C)S(=O)(=O)c2ccc(C)c(C)c2)cc1,103%
21,COc1ccc2[nH]c(=O)c(CNc3ccc(C)c(C)c3)cc2c1,96.3%
22,O=C(CSc1nc2[nH]c(=O)[nH]c(=O)c2s1)Nc1cccc(F)c1,94.1%
23,O=C(O)c1ccccc1-c1ccccc1C(=O)NCCc1ccccc1,108%
24,C/C(=N\NS(=O)(=O)c1ccccc1)c1c(O)cc(C)oc1=O,102%

row,SMILES,superoxide response (% of plate mean)
1,COc1cc(CO)ccc1OCC(=O)Nc1cccc2ccccc12,99.9%
2,Cc1cc2oc(C(=O)Nc3c(C)n(C)n(-c4ccccc4)c3=O)c(C)c2cc1Cl,43% (active)
3,O=C(Nc1cccc(Cl)c1Cl)c1ccccc1NC(=O)C1CC=CCC1C(=O)O (stereo unspecified),64.3% (active)
4,Cc1ccc(S(=O)(=O)NCCC(=O)NC2CCN(Cc3ccccc3)CC2)cc1,93%
5,CCN(CC)c1nc(-c2ccccc2)cc(C(F)(F)F)c1C#N,87%
6,CC(=O)c1ccc(N2CCN(C(=O)c3ccc4nc[nH]c4c3)CC2)cc1,112%
7,CC(=O)NC1=NN(C(C)=O)C(C)(CCS(=O)(=O)c2ccc(Cl)c(Cl)c2)S1 (stereo unspecified),63.7% (active)
8,COc1ccc(/C=C(/CC(=O)Nc2ccc(C)cc2)c2nc3ccccc3s2)cc1,97.7%
9,CC1(C)CC[C@@]2(C(=O)O)C(C1)C1=CCC3[C@@]4(C)CC[C@H](O)C(C)(C)C4CC[C@@]3(C)[C@]1(C)C[C@H]2O (stereo partly specified),88%
10,COC(=O)CNc1nc(Cl)nc(N2CCC(C)CC2)n1,51% (active)
11,O=C(Nc1ccc(Cl)c(Cl)c1)c1ccccc1NC(=O)C1CC=CCC1C(=O)O (stereo unspecified),128%
12,C=CCNC(=S)/N=c1/ccccn1Cc1ccccc1,102%
13,Cc1ccc2cccc(S(=O)(=O)N3CCN(c4ccccc4F)CC3)c2n1,61.4% (active)
14,CCC(C(=O)OCC(=O)Nc1c(Cl)cc(Cl)cc1Cl)c1ccccc1 (stereo unspecified),101%
15,O=C(NCCCNC(=O)NC1CCCCC1)NC1CCCCC1,106%
16,O=C(Nc1ccc(Br)cn1)c1ccc([N+](=O)[O-])cc1Cl,64.7% (active)
17,COc1cccc(NC(=O)[C@H](Cc2c[nH]c3ccccc23)NC(=O)[C@@H]2Cc3ccccc3CN2)c1,113%
18,CC1CC(C)CN(C(=O)CSc2ccsc2[N+](=O)[O-])C1 (stereo unspecified),155%
19,CCc1cc(-c2n[nH]c(=S)n2CC(C)C)cs1,87.8%
20,COc1ccc(C(=O)Nc2ccc(C3(C#N)CCCC3)cc2)cc1OC,87.6%
21,Cc1ccc(-c2cc(C(=O)NC3CCN(Cc4ccccc4)CC3)c3ccccc3n2)cc1,107%
22,COc1ccc(CNC(=O)Cc2ccc(-c3ccccc3)cc2)cc1OC,98.2%
23,COc1ccccc1C(=O)Nc1ccnn1C1CCN(Cc2cnn(C)c2)CC1,92%
24,CN(C)C1=NC[C@H](Cc2ccccc2)N1CCc1ccc(F)cc1,98.7%

row,SMILES,superoxide response (% of plate mean)
1,Cc1ccc(OCC(=O)Nc2ccc(N3CCN(C(=O)c4ccco4)CC3)cc2)c(C)c1,100%
2,COc1ccc(CCNC(=O)c2ccccc2-c2ccccc2C(=O)O)cc1OC,57.2% (active)
3,COc1ccc(NC(=O)c2cc([N+](=O)[O-])ccc2NC(=O)CNC2CCCCC2C)c(OC)c1 (stereo unspecified),111%
4,CCCC(C(=O)NCc1ccco1)N(C(=O)CNS(=O)(=O)c1ccccc1)C1CCCC1 (stereo unspecified),101%
5,O=C(Nc1ccncc1)c1ccc([N+](=O)[O-])cc1Cl,103%
6,O=C(CSCc1ccccc1)Nc1ccccc1,42.6% (active)
7,COc1ccc(C(CCNCc2ccccc2F)c2ccc(F)cc2)cc1 (stereo unspecified),97%
8,COC1=CCC2([N+](=O)[O-])CN(CC(=O)O)CC1([N+](=O)[O-])C2 (stereo unspecified),98.8%
9,COc1cc(C(=S)N2CCOCC2)cc(OC)c1OC(=O)c1cc([N+](=O)[O-])c(C)c([N+](=O)[O-])c1,113%
10,Cc1ccc(C(=O)O)cc1-c1ccc(/C=C2\SC(=O)N(CC(=O)Nc3ccc4c(c3)OCO4)C2=O)o1,114%
11,CNC(=O)c1cccc2nc3ccccc3nc12,47% (active)
12,CCOc1ccc2nc(Cl)c(C3CC(c4ccccc4)=NN3C(=O)c3cccs3)cc2c1 (stereo unspecified),75.7%
13,COc1cc(-c2c(-c3ccc4c(c3)OCO4)noc2C)ccc1F,94.1%
14,Cc1ccc(NC(=O)CSCC(=O)N2CCOCC2)cc1,98.5%
15,Cc1ccc(-c2nc(CSCC(=O)NC3CCN(Cc4ccccc4)CC3)c(C)o2)cc1,58.7% (active)
16,O=C(CSc1nnnn1C1CCCC1)Nc1ccc2c(c1)OCCO2,98.8%
17,N=C1C(=O)OCC1c1ccccc1NC(=O)CN1CCCCC1 (stereo unspecified),110%
18,Cc1cc(F)ccc1S(=O)(=O)Nc1ncnc2scc(-c3ccc(F)cc3)c12,103%
19,O=C(NC(=S)Nc1ccccc1N1CCCCC1)c1ccc(F)cc1,98.2%
20,O=c1o[nH]c(-c2ccccc2)c1N=Nc1c(F)cccc1Cl,105%
21,COc1ccc(CCNC(=O)Cc2ccc(C)cc2)cc1OC,102%
22,CCCCc1cc(=O)oc2c(C)c(OCC(=O)N3CCC(C(N)=O)CC3)ccc12,81.2%
23,COc1ccc(OCCCC(=O)OC(C)C(=O)Nc2ccccc2[N+](=O)[O-])cc1 (stereo unspecified),95.2%
24,COc1ccc(NS(=O)(=O)c2ccc(O)c(C(=O)OCC(=O)NC3CCCCC3)c2)cc1,93.5%
